According to PubChem BioAssay AID1159580 (chemical genetic matrix, 2015):
About 2,000 (36%) of roughly 5,500 compounds were called active. Inconclusive results (about 18%) are left out. Cut-off read from the data, not from the text of the source: active = normalized growth mostly below about 0.91 (no sharp cut-off); inconclusive = no clear call, values can overlap the other calls; inactive = mostly above about 0.92. The list shows a part of the results.

Experiment: chemical genetic growth profiling, strain panel (AID 1159580);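 note: tested at 20 µM; growth read once vehicle control cultures reached saturation at 30 °C; 1 = growth at the plate median or of vehicle wells; lower values mean less growth of the strain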
Conditions: S. cerevisiae deletion strains, growth OD
[1] = locus YAL021C, strain ccr4, stronger effect = lower value
[2] = locus YAL026C, strain drs2, stronger effect = lower value
[3] = locus YAL030W, strain snc1, stronger effect = lower value
[4] = locus YBL061C, strain skt5, stronger effect = lower value
[5] = locus YBR009C, strain hhf1, stronger effect = lower value
[6] = locus YBR023C, strain chs3, stronger effect = lower value
[7] = locus YBR171W, strain sec66, stronger effect = lower value
[8] = locus YBR231C, strain swc5, stronger effect = lower value
[9] = locus YBR279W, strain paf1, stronger effect = lower value
[10] = locus YCL011C, strain gbp2, stronger effect = lower value
[11] = locus YCL016C, strain dcc1, stronger effect = lower value
[12] = locus YCL069W, strain vba3, stronger effect = lower value
[13] = locus YCR088W, strain abp1, stronger effect = lower value
[14] = locus YDL005C, strain med2, stronger effect = lower value
[15] = locus YDL040C, strain nat1, stronger effect = lower value
[16] = locus YDR001C, strain nth1, stronger effect = lower value
[17] = locus YDR069C, strain doa4, stronger effect = lower value
[18] = locus YDR137W, strain rgp1, stronger effect = lower value
[19] = locus YDR159W, strain sac3, stronger effect = lower value
[20] = locus YDR297W, strain sur2, stronger effect = lower value
[21] = locus YDR334W, strain swr1, stronger effect = lower value
[22] = locus YDR335W, strain msn5, stronger effect = lower value
[23] = locus YDR392W, strain spt3, stronger effect = lower value
[24] = locus YEL003W, strain gim4, stronger effect = lower value
[25] = locus YEL037C, strain rad23, stronger effect = lower value
[26] = locus YEL061C, strain CIN8 (second series), stronger effect = lower value
[27] = locus YER015W, strain faa2, stronger effect = lower value
[28] = locus YER016W, strain bim1, stronger effect = lower value
[29] = locus YER111C, strain swi4, stronger effect = lower value
[30] = locus YER155C, strain BEM2 (second series), stronger effect = lower value
[31] = locus YFR010W, strain ubp6, stronger effect = lower value
[32] = locus YGL167C, strain pmr1, stronger effect = lower value
[33] = locus YGL173C, strain kem1, stronger effect = lower value
[34] = locus YGL227W, strain vid30, stronger effect = lower value
[35] = locus YGL240W, strain doc1, stronger effect = lower value
[36] = locus YGL253W, strain hxk2, stronger effect = lower value
[37] = locus YHR013C, strain ard1, stronger effect = lower value
[38] = locus YHR027C, strain rpn1, stronger effect = lower value
[39] = locus YHR030C, strain SLT2, stronger effect = lower value
[40] = locus YHR142W, strain chs7, stronger effect = lower value
[41] = locus YJL092W, strain hpr5, stronger effect = lower value
[42] = locus YJL095W, strain BCK1 (second series), stronger effect = lower value
[43] = locus YJL115W, strain asf1, stronger effect = lower value
[44] = locus YJL129C, strain trk1, stronger effect = lower value
[45] = locus YJL154C, strain vps35, stronger effect = lower value
[46] = locus YJL164C, strain tpk1, stronger effect = lower value
[47] = locus YJL166W, strain qcr8, stronger effect = lower value
[48] = locus YJL187C, strain SWE1, stronger effect = lower value
[49] = locus YKL160W, strain elf1, stronger effect = lower value
[50] = locus YKR026C, strain gcn3, stronger effect = lower value
[51] = locus YKR091W, strain srl3, stronger effect = lower value
[52] = locus YLL001W, strain dnm1, stronger effect = lower value
[53] = locus YLL026W, stronger effect = lower value
[54] = locus YLL041C, strain sdh2, stronger effect = lower value
[55] = locus YLR027C, strain aat2, stronger effect = lower value
[56] = locus YLR221C, strain rsa3, stronger effect = lower value
[57] = locus YLR258W, strain gsy2, stronger effect = lower value
[58] = locus YLR262C, strain YPT6 (second series), stronger effect = lower value
[59] = locus YLR320W, strain mms22, stronger effect = lower value
[60] = locus YLR342W, strain FKS1, stronger effect = lower value
[61] = locus YLR357W, strain rsc2, stronger effect = lower value
[62] = locus YLR370C, strain arc18, stronger effect = lower value
[63] = locus YLR384C, strain iki3, stronger effect = lower value
[64] = locus YML120C, strain ndi1, stronger effect = lower value
[65] = locus YMR058W, strain fet3, stronger effect = lower value
[66] = locus YMR125W, strain sto1, stronger effect = lower value
[67] = locus YMR129W, stronger effect = lower value
[68] = locus YMR205C, strain PFK2, stronger effect = lower value
[69] = locus YMR231W, strain pep5, stronger effect = lower value
[70] = locus YNL071W, strain lat1, stronger effect = lower value
[71] = locus YNL209W, strain ssb2, stronger effect = lower value
[72] = locus YNL248C, strain rpa49, stronger effect = lower value
[73] = locus YNL322C, strain KRE1 (second series), stronger effect = lower value
[74] = locus YNR049C, strain mso1, stronger effect = lower value
[75] = locus YOR001W, strain rrp6, stronger effect = lower value
[76] = locus YOR070C, strain gyp1, stronger effect = lower value
[77] = locus YOR080W, strain dia2, stronger effect = lower value
[78] = locus YOR083W, strain WHI5, stronger effect = lower value
[79] = locus YOR106W, strain vam3, stronger effect = lower value
[80] = locus YOR265W, strain rbl2, stronger effect = lower value
[81] = locus YOR270C, strain vph1, stronger effect = lower value
[82] = locus YOR290C, strain snf2, stronger effect = lower value
[83] = locus YPL051W, strain arl3, stronger effect = lower value
[84] = locus YPL078C, strain atp4, stronger effect = lower value
[85] = locus YPL106C, strain sse1, stronger effect = lower value
[86] = locus YPL240C, strain hsp82, stronger effect = lower value

Measured: normalized growth

CC(=O)/C(=C\c1ccccc1)CC(=O)O
inactive: [1] 1 | [2] 0.995 | [3] 1 | [4] 1 | [5] 0.986 | [6] 1 | [7] 0.992 | [8] 0.982 | [9] 0.999 | [10] 0.988 | [11] 0.991 | locus YCL061C, strain MRC1, stronger effect = lower value 0.994 | [12] 0.997 | [13] 0.998 | [14] 0.998 | [15] 0.985 | [16] 0.992 | [17] 0.982 | [18] 1.01 | [19] 0.97 | locus YDR195W, strain ref2 0.948 | [20] 0.994 | [21] 0.996 | [22] 0.996 | [23] 0.775 | [24] 0.992 | [25] 0.997 | [26] 0.989 | [27] 0.996 | [28] 0.993 | [29] 0.992 | [30] 0.923 | [31] 0.994 | [32] 0.993 | [33] 0.991 | [34] 0.991 | [35] 0.978 | [36] 0.984 | [37] 0.956 | [38] 0.996 | [39] 0.976 | locus YHR079C, strain IRE1, stronger effect = lower value 0.954 | [40] 1.01 | [41] 0.991 | [42] 0.992 | locus YJL095W, strain BCK1, stronger effect = lower value 0.967 | [43] 0.993 | [44] 0.984 | [45] 1 | [46] 1 | [47] 0.976 | [48] 0.997 | locus YJR066W, strain TOR1, stronger effect = lower value 0.899 | [49] 1.01 | [50] 0.986 | [51] 0.999 | [52] 0.98 | [53] 0.991 | [54] 1 | [55] 0.997 | locus YLR113W, strain HOG1, stronger effect = lower value 0.972 | [56] 1 | [57] 0.992 | [58] 1.02 | [59] 0.971 | [60] 0.993 | [61] 0.957 | [62] 0.998 | [63] 0.992 | [64] 1.01 | [65] 0.992 | [66] 0.955 | [67] 0.988 | [68] 0.967 | [69] 0.995 | [70] 0.995 | locus YNL183C, strain NPR1, stronger effect = lower value 0.927 | [71] 1 | [72] 0.982 | [73] 0.991 | [74] 0.998 | [75] 1 | [76] 0.995 | [77] 0.99 | [78] 1.02 | [79] 1.01 | locus YOR231W, strain MKK1, stronger effect = lower value 0.969 | [80] 0.993 | [81] 0.98 | [82] 0.981 | [83] 1.01 | [84] 1.01 | [85] 0.997 | [86] 0.987 | locus YPL256C, strain CLN2, stronger effect = lower value 0.968

O=C(N/N=C\C=C\c1ccccc1)c1ccccc1-n1cccc1
inactive: locus YAL013W, strain DEP1, stronger effect = lower value 0.96 | locus YBR229C, strain ROT2, stronger effect = lower value 0.979 | locus YDL101C, strain DUN1, stronger effect = lower value 0.993 | locus YDR150W, strain NUM1, stronger effect = lower value 0.996 | locus YEL061C, strain CIN8, stronger effect = lower value 1 | locus YGR078C, strain PAC10, stronger effect = lower value 0.988 | [39] 0.925 | locus YHR087W, strain rtc3, stronger effect = lower value 0.93 | [48] 0.976 | locus YJR043C, strain POL32, stronger effect = lower value 1.01 | locus YJR075W, strain HOC1, stronger effect = lower value 0.997 | locus YLR039C, strain RIC1, stronger effect = lower value 0.87 | locus YLR058C, strain SHM2 (second series), stronger effect = lower value 0.97 | locus YLR085C, strain ARP6, stronger effect = lower value 0.836 | locus YLR262C, strain YPT6, stronger effect = lower value 0.833 | locus YML094W, strain GIM5, stronger effect = lower value 0.939 | locus YMR219W, strain ESC1, stronger effect = lower value 0.99 | locus YMR263W, strain SAP30, stronger effect = lower value 0.973 | locus YMR307W, strain GAS1, stronger effect = lower value 0.713 | locus YNL128W, strain TEP1, stronger effect = lower value 0.987 | locus YNL153C, strain GIM3, stronger effect = lower value 1 | locus YNL298W, strain CLA4 (second series), stronger effect = lower value 0.928 | locus YNL322C, strain KRE1, stronger effect = lower value 0.996 | locus YNR030W, strain Alg12, stronger effect = lower value 0.906 | locus YPL055C, strain LGE1, stronger effect = lower value 0.899 | locus YPL241C, strain CIN2, stronger effect = lower value 0.948 | locus YPR135W, strain CTF4, stronger effect = lower value 0.795

COc1cccc(/C=C/C(=O)O)c1C(C)C
inactive: [1] 0.952 | [2] 0.983 | [3] 0.978 | [4] 0.973 | [5] 1.01 | [6] 0.973 | [7] 0.969 | [8] 0.976 | [9] 0.995 | [10] 0.999 | [11] 0.982 | [12] 0.982 | [13] 0.977 | [14] 0.96 | [15] 0.988 | [16] 0.983 | [17] 0.97 | [18] 0.992 | [19] 0.917 | locus YDR195W, strain ref2 0.96 | [20] 0.973 | [21] 0.983 | [22] 0.994 | [23] 0.961 | [24] 0.994 | [25] 0.985 | [26] 1 | [27] 0.977 | [28] 0.981 | [29] 0.976 | [30] 0.967 | [31] 0.99 | [32] 0.978 | [33] 0.991 | [34] 0.985 | [35] 0.984 | [36] 0.98 | [37] 0.957 | [38] 0.995 | [40] 0.996 | [41] 0.983 | [42] 0.974 | [43] 0.972 | [44] 0.973 | [45] 0.983 | [46] 0.985 | [47] 0.982 | [48] 0.998 | [49] 0.987 | [50] 0.982 | [51] 0.999 | [52] 0.988 | [53] 0.972 | [54] 0.971 | [55] 0.989 | [56] 0.999 | [57] 0.986 | [58] 1.03 | [59] 0.975 | [60] 0.982 | [61] 0.945 | [62] 0.993 | [63] 0.989 | [64] 0.979 | [65] 0.976 | [66] 0.988 | [67] 0.99 | [68] 0.937 | [69] 0.977 | [70] 0.982 | [71] 1.01 | [72] 0.988 | [73] 0.951 | [74] 0.967 | [75] 0.998 | [76] 0.999 | [77] 0.994 | [78] 0.981 | [79] 1.01 | [80] 0.973 | [81] 1.02 | [82] 0.98 | [83] 0.996 | [84] 1.01 | [85] 0.929 | [86] 0.976
